This note sets out measurements from PubChem BioAssay (Tox21).

Several values for one entry are separate records, joined by “and”; a condition that tells them apart may be missing. Equal values may be shown once. Inconclusive results are not listed. Activity calls are given as the source filed them. Unless noted, calls come from the whole dose curve; as a rule, active = well fitted curve in the direction sought with a large enough effect in the repeat runs; inconclusive = weak or mixed curves; inactive = no such curve, though single readings can be large; an effect the other way counts as inactive or inconclusive.

Assay [1] can be described thus: qHTS assay for small molecules that induce genotoxicity in human embryonic kidney cells expressing luciferase-tagged ATAD5 (AID 651632). Note: nearly all actives have a fitted effect of over 15% in size. Summed up:
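Test compounds were delivered by pin tool onto HEK293T reporter cells (2,000/well) expressing ATAD5 fused to luciferase. After 16 hr at 37C, 5% CO2, Amplite was added for 30 min at room temperature and luminescence was measured.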

Assay [2] can be described thus: qHTS assay for small molecule agonists of the p53 signaling pathway - cell viability (AID 651633; calls by dose curve;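 note: p53RE-bla HCT reporter cells with a stable beta-lactamase p53 reporter; series mostly up to about 83 µM; nearly all actives have a fitted effect of over 30% in size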). Summed up:
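Viability counter-read: CellTiter-Glo luminescence (30 min, room temperature) in the same p53RE-bla plates. These plates had been exposed to compounds for 16 h at 37 C.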
A general note: Quantitative high-throughput screening tests each substance at several concentrations.

A short description of assay [3]: qHTS assay for small molecules that induce genotoxicity in human embryonic kidney cells expressing luciferase-tagged ATAD5 - cell viability (AID 651634; calls by dose curve; note: nearly all actives have a fitted effect of over 25% in size). In outline:
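Quantitative high-throughput format. HEK293T cells expressing ATAD5 fused to luciferase were plated at 2,000 cells/well and treated 15.5 hr with compound versus DMSO. Viability was determined by fluorescent live-cell protease substrate, 30 min at 37C.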

Assay [4] can be described thus: qHTS assay for small molecule disruptors of the mitochondrial membrane potential - cell viability (AID 720634; calls by dose curve; note: nearly all actives have a fitted effect of over 20% in size; note: potency is the fitted concentration of half-maximal effect). In outline: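 Same-well counter-screen: following the MMP dye addition, CellTiter-Glo was added to 1 hr compound-treated HepG2 cells and luminescence read after 30 min at room temperature.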
A short description of assay [5]: qHTS assay to test for compound auto fluorescence at 590 nm (red) in HepG2 cells (AID 720674). Summed up:
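1 hr compound incubation on HepG2 cells, 37 C, 5% CO2; plate read ex 540 nm / em 590 nm; intensities reported as Rose Bengal sodium equivalents.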

Assay [6] in a line: qHTS assay to test for compound auto fluorescence at 535 nm (green) in HepG2 cells (AID 720675).
A short description of assay [7]: qHTS assay to test for compound auto fluorescence at 460 nm (blue) in HEK293 cells (AID 720678). Summed up: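 Cells were seeded and left to adhere for 4-5 hr at 37C. Compounds were then pin-transferred. After an overnight incubation at 37C under 5% CO2, intrinsic fluorescence at 405/460 nm was measured and referenced to triamterene.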
Assay [8] in a line: qHTS assay to test for compound auto fluorescence at 590 nm (red) in HEK293 cells (AID 720679). Summed up:
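Each well held 2,000 HEK293 cells in medium containing 10% dialyzed FBS. Following 4-5 hr attachment at 37C, 23 nL test compound or DMSO was added; plates sat overnight, and red fluorescence (540/590nm) was recorded.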

Assay [9] in a line: qHTS assay to test for compound auto fluorescence at 535 nm (green) in HEK293 cells (AID 720680).
A short description of assay [10]: qHTS assay to test for compound auto fluorescence at 460 nm (blue) in HEK293 cell free culture (AID 720681). In outline: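 Blue fluorescence (Ex 405/Em 460 nm, triamterene-equivalent) was read immediately after pin transfer of compound or DMSO into medium (DMEM, 10% FBS) without cells.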
Assay [11] can be described thus: qHTS assay to test for compound auto fluorescence at 535 nm (green) in HEK293 cell free culture (AID 720682). Summed up:
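Intrinsic compound fluorescence is measured in culture medium containing 10% FBS, with excitation at 485 nm and detection at 535 nm, referenced to fluorescein.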

The nature of assay [12]: qHTS assay to test for compound auto fluorescence at 590 nm (red) in HEK293 cell free culture (AID 720683). Summed up: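 Red-channel autofluorescence of compounds in culture medium (DMEM, 10% FBS), no cells, measured at 540/590 nm. Rose Bengal sodium is the reference fluorophore for equivalence.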
The nature of assay [13]: qHTS assay to test for compound auto fluorescence at 590 nm (red) in HepG2 cell free culture (AID 720684). Summed up: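 No cells present: MEM + 10% FBS only. Compound pinned in, red label read (540/590 nm). Activity = fluorescence equivalent to Rose Bengal sodium.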
The nature of assay [14]: qHTS assay to test for compound auto fluorescence at 460 nm (blue) in HepG2 cell free culture (AID 720685). Summed up: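 Cell-free plates of MEM plus 10% FBS received 23 nL compound or DMSO vehicle; blue-channel (405/460 nm) intensity scored against triamterene as reference fluorophore.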
The nature of assay [15]: qHTS assay to test for compound auto fluorescence at 535 nm (green) in HepG2 cell free culture (AID 720686).
A short description of assay [16]: qHTS assay to test for compound auto fluorescence at 460 nm (blue) in HepG2 cells (AID 720687). Summed up:
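Blue-channel autofluorescence (Ex/Em 405/460 nm, triamterene-equivalent) was measured after 1 hr compound exposure at 37 C, 5% CO2. Cells were HepG2, plated overnight at 37 C in MEM plus 10% FBS.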

For assay [17], the target named is Glucocorticoid receptor (Homo sapiens) (UniProt P04150). Kind of assay: qHTS assay to identify small molecule agonists of the glucocorticoid receptor (GR) signaling pathway (AID 720691; active = well fitted activation curve with a large enough effect in the signal ratio in the repeat runs, not every such curve was filed as active; the % refers to the signal ratio). In outline:
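A HeLa cervical cancer line expressing GR and a glucocorticoid response element-driven beta-lactamase gene is treated with compounds for 18 h; LiveBLAzer B/G FRET substrate is then applied and fluorescence read.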

The target is the same in assay [18]. Kind of assay: qHTS assay to identify small molecule antagonists of the glucocorticoid receptor (GR) signaling pathway (AID 720692; active = well fitted inhibition curve with a large enough effect in the signal ratio in the repeat runs, not every such curve was filed as active; the % refers to the signal ratio). Summed up: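 GRE-bla HeLa line, dex-stimulated (5 nM final). Compound exposure 18 h, 37 C. Beta-lactamase FRET read after 2 h RT substrate.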
Assay [19] in a line: qHTS assay for small molecule disruptors of the mitochondrial membrane potential (AID 720635). Note: potency is the fitted concentration of half-maximal effect. In outline:
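Mitochondrial membrane potential tracked with Mito-MPS dye, red aggregates (ex 540/em 590 nm) against green monomers (ex 490/em 535 nm). Compound treatment 1 hr at 37C, dye 30 min in HepG2.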

Glucocorticoid receptor (Homo sapiens), sequence (P04150 whole entry, looked up): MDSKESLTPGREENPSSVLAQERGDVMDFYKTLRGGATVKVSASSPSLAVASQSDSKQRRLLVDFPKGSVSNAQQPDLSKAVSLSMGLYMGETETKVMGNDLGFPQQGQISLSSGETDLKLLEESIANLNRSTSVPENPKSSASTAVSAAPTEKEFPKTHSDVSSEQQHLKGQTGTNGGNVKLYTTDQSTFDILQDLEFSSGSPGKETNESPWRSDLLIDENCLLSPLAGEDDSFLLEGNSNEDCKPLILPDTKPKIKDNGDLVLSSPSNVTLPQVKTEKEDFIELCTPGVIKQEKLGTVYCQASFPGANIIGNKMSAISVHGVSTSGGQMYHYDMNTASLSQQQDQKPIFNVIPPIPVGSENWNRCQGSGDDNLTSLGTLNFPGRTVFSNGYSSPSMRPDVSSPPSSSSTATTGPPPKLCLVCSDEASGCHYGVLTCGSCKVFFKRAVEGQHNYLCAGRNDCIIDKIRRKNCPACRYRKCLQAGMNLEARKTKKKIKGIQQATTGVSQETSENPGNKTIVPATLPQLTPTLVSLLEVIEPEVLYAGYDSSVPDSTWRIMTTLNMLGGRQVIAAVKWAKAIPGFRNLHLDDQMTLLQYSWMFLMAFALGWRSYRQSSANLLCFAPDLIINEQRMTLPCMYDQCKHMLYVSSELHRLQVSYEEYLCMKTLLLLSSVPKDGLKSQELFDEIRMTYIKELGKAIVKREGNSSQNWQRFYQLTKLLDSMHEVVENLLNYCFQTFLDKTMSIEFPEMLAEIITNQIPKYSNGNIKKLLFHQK

On to `CC(C)c1ccc(NC(=O)N(C)C)cc1`, for which the Potency entry in assay [1], in assay [2], in [3], in assay [4], in assay [17] and in [18] was “inactive” in each case. Besides, the outcome in assay [5], in assay [6], in assay [7], in assay [8], in assay [9] and in assay [10] was inactive. In addition, the outcome in [11], in assay [12], in [13], in [14], in assay [15] and in assay [16] was inactive.

Regarding `c1ccc2sc(SNC3CCCCC3)nc2c1`, the Potency entry in [1], in assay [2], in assay [3], in assay [4], in [17] and in [18] was “inactive” each time. Moreover, the Potency in [19] was 67.8 µM (active) and 54.5 µM (active). Also, the call in [5], in [6], in assay [7], in assay [8], in [9] and in assay [11] was inactive. Further, the result in assay [12], in [13], in assay [14] and in assay [16] was inactive.

Regarding `CCC1(CCC(C)C)C(=O)NC(=O)NC1=O`, the Potency result in assay [1], in assay [2], in [3] and in [4] was “inactive” in each case. Also, the call in [5], in [6], in assay [7], in [8], in [9] and in assay [10] was inactive. The compound was classed as inactive in assay [11], in assay [12], in assay [13], in [14], in [15] and in [16].

Regarding `O=C(N[C@H]1CN2CCC1CC2)c1ccc2c(c1)OCCO2`, the Potency entry in assay [1], in assay [2], in [3], in assay [4], in assay [19] and in assay [17] was “inactive” each time. Moreover, the Potency result in assay [18] was “inactive”. Further, the result in assay [5], in assay [6], in assay [8], in [9], in assay [10] and in assay [11] was inactive. Further, the outcome in assay [12], in assay [13], in assay [14], in assay [15] and in [16] was inactive.

On to `O=S(=O)(c1ccccc1)c1ccccc1`, for which the Potency entry in assay [1], in assay [2], in assay [3] and in assay [4] was “inactive” each time. In addition, the compound was called inactive in assay [5], in [6], in assay [7], in assay [8], in [9] and in assay [11]. The compound was called inactive in assay [12], in assay [13], in assay [14], in [15] and in assay [16].

With `C[Si](Cn1cncn1)(c1ccc(F)cc1)c1ccc(F)cc1`, the Potency result in [1] and in assay [3] was “inactive” each time. Moreover, the Potency was 31.6 µM (active) in assay [4]; 56.3 µM (active) and 27.3 µM (active) in [19]. Besides, the call in assay [5], in [6], in assay [7], in [8], in assay [9] and in [10] was inactive. For the same compound, the compound was called inactive in [11], in assay [12], in assay [13], in assay [14], in [15] and in assay [16].

`COCc1cnc(C2=NC(C)(C(C)C)C(=O)N2)c(C(=O)O)c1` (stereo not drawn): the Potency result in assay [1], in assay [2], in assay [3], in assay [4], in assay [17] and in assay [18] was “inactive” in each case. Also, the compound was called inactive in [5], in [6], in assay [7], in assay [8], in assay [9] and in assay [10]. In addition, the result in [11], in [12], in [13], in assay [14], in assay [15] and in assay [16] was inactive.
